Experimental data: PubChem BioAssay (NCI)
Compounds without any hit were thinned out: in the full panel of roughly 79,000, 15% have a hit. Calls of active or inactive are those of the source. No stated cut-off is given here; in the data, active means growth inhibition above about 70%; inactive means the rest.

What was measured:
[1] = NCI Yeast Anticancer Drug Screen. Data for the rad50 strain (AID 155);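 further: 0% = growth of vehicle-only cultures of the same strain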; conditions: S. cerevisiae rad50 strain growth inhibition; at 50.0 µM; active compounds read high
Method in brief: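 Inhibition values express reduced yeast growth in compound-treated cultures relative to vehicle-treated controls.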

[2] = NCI Yeast Anticancer Drug Screen. Data for the mec2-1 strain (AID 157); conditions: S. cerevisiae mec2-1 strain, at 50.0 µM, active compounds read high
Method in brief: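 Compounds were applied to mec2-1 yeast cells. Their growth was then compared with that of vehicle-treated cultures to give growth inhibition.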

[3] = NCI Yeast Anticancer Drug Screen. Data for the sgs1 mgt1 strain (AID 161);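 further: 0% = growth of cultures given vehicle only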; conditions: S. cerevisiae sgs1 mgt1 strain, at 50.0 µM, active compounds read high
Method in brief: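 Percent growth inhibition was derived by comparing compound-exposed mutant yeast with vehicle-exposed cultures. The strain carries alterations in DNA damage repair.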

[4] = NCI Yeast Anticancer Drug Screen. Data for the cln2 rad14 strain (AID 165);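 further: 0% = growth equal to vehicle treated cultures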; conditions: S. cerevisiae cln2 rad14 strain, at 50.0 µM, active compounds read high
Method in brief: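 Strain: cln2 rad14 yeast, altered in cell cycle control and DNA damage repair. Read-out: growth inhibition vs vehicle.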

[5] = NCI Yeast Anticancer Drug Screen. Data for the bub3 strain (AID 167); conditions: S. cerevisiae bub3 mutant strain, at 50.0 µM, active compounds read high
Method in brief: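 Steps: expose the mutant yeast strain to compound; grow alongside vehicle-treated cultures; measure growth; express inhibition against the vehicle cultures.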

[6] = NCI Yeast Anticancer Drug Screen. Data for the mlh1 rad18 strain (AID 175); conditions: S. cerevisiae mlh1 rad18 strain growth inhibition; at 50.0 µM; active compounds read high
Method in brief: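 A repair-deficient yeast strain is exposed to test compound, and growth is scored relative to vehicle-treated controls.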

Measured: growth inhibition

O=C1Cc2c([nH]c3ccc(Cl)cc23)-c2ccccc2N1
inactive: [1] 5.55% | [2] 2.1% | [3] -50.9% | [4] 13.8% | [5] -7.9% | [6] 17.1%

O=C(O)C1CC=CCC1C(=O)O (stereo not given)
inactive: [1] 8.5% | [2] -7.45% | [3] -12.4% | [4] -45.9% | [5] 1.4% | [6] 9.95%

C/C(=C/c1ccccc1)OC(=O)c1ccccc1
inactive: [1] 25.7% | [2] 4.55% | [3] 10.8% | [4] -1.85% | [5] 26.4% | [6] 36.2%

CC(=O)c1nc2ccccc2n1CC(=O)c1ccc(Cl)cc1
inactive: [1] -9.25% | [2] 11.3% | [3] 18.9% | [4] 12.6% | [5] 43.7% | [6] -3.55%

COc1ccc(NC(=O)CC(O)c2cccc(N)c2)cc1 (stereo not given)
inactive: [1] 22.3% | [2] -26.4% | [3] 26.3% | [4] 7.1% | [5] 25.1% | [6] 12.5%

COc1ccc2c(c1)CCc1nc(N)nc(N)c1-2
inactive: [1] -3.9% | [2] 4.1% | [3] -14.2% | [4] -40.5% | [5] -16.1% | [6] 11.8%

CC(=O)[C@@]1(c2ccccc2)N(C(=O)c2ccccc2)[C@@]1(C)C(=O)c1ccccc1
inactive: [1] 22.1% | [2] 2.25% | [3] 14.4% | [4] 53.1% | [5] 3.85% | [6] -0.75%

CCOC(=O)C/C(C)=N\NS(=O)(=O)c1ccc([N+](=O)[O-])cc1
inactive: [1] 3.05% | [2] -16.5% | [3] 8.85% | [4] -30.1% | [5] 8% | [6] 2.45%

CC(C)CC([N+](C)(C)C)P(=O)([O-])O (stereo not given)
inactive: [1] -4.4% | [2] 1.6% | [3] -4.7% | [4] -9.2% | [5] 20.9% | [6] -3.5%

CCCCOC(=O)C1CC2OC2CC1C(=O)OCCOCCOC(=O)C1CC2OC2CC1C(=O)OCCCC (stereo not given)
inactive: [1] -18.3% | [2] -6.45% | [3] -14.4% | [4] -39.9% | [5] 14.6% | [6] -42.5%

CC1=C(C)C(N(C)C)CS(=O)(=O)O1 (stereo not given)
inactive: [1] 6.35% | [2] -18.4% | [3] -0.7% | [4] -47% | [5] -11.2% | [6] -7.9%

O=C(Nc1ccccc1C(=O)N/N=C/c1ccccc1O)c1ccccc1Cl
active: [1] 73.3% | [2] 91% | [3] 91.4% | [4] 84.8% | [6] 90.8%
inactive: [5] 68.3%

COC1(OC)C2(Cl)C(Cl)=C(Cl)C1(Cl)C1C=CC=CC12 (stereo not given)
inactive: [1] -19.9% | [2] -14.2% | [3] -14.3% | [4] 5.55% | [5] -18.6% | [6] -35.3%

CC(C)(C)c1cc(C(=O)O)ccc1C(=O)O
inactive: [1] -4.2% | [2] 12.1% | [3] -2.75% | [4] -4.2% | [5] -26.4% | [6] -8.15%

Cc1cn(C2CC(OS(C)(=O)=O)C(COC(c3ccccc3)(c3ccccc3)c3ccccc3)O2)c(=O)[nH]c1=O (stereo not given)
inactive: [1] 30.9% | [2] 1.95% | [3] 16.6% | [4] -15.2% | [5] -0.9% | [6] 15.3%

CCOC(=O)CSc1[nH]c(NC(=S)Nc2ccccc2)c(C(N)=O)c1C(N)=O
inactive: [1] -14.2% | [2] -8.2% | [3] 23.7% | [4] -1.2% | [5] 7.5% | [6] -4.45%

CCCCCCCCCCCCCCCCCCn1cnc2ncnc(Cl)c21
inactive: [1] 6.95% | [2] 5.6% | [3] 8.15% | [4] 55.3% | [6] 32.7%
active: [5] 96.5%

N#CC(C#N)=C(C#N)Nc1ccc(F)cc1
inactive: [1] 1% | [2] -10.4% | [3] -16.6% | [4] -6.5% | [5] -13.4% | [6] -0.4%

COc1cc(N=Nc2cccc(S(=O)(=O)O)c2)ccc1NC(=O)c1ccc(C(=O)Nc2ccc(N=Nc3cccc(S(=O)(=O)O)c3)cc2OC)cc1
inactive: [1] 3.35% | [2] 17.4% | [3] 23% | [4] -8.2% | [5] -13.8% | [6] 21.2%

Cc1ccc(S(=O)(=O)N(c2cc(C)ccc2C)c2ccccc2N)cc1
inactive: [1] 58.6% | [2] 50.9% | [3] 41.8% | [4] 49.9% | [5] 20.9% | [6] 25.2%

CC(C)c1cc2c(O)c(c1)Cc1cc(C(C)C)cc(c1O)Cc1cc(C(C)C)cc(c1O)Cc1cc(C(C)C)cc(c1O)Cc1cc(C(C)C)cc(c1O)Cc1cc(C(C)C)cc(c1O)C2
inactive: [1] -21.1% | [2] -0.85% | [3] -14.8% | [4] 14.6% | [5] 3.55% | [6] -24.1%

CN(C)CCCSc1nc2ccccc2[nH]1
inactive: [1] -7.85% | [2] -13.8% | [3] -20.6% | [4] 0.75% | [5] 7.1% | [6] -6.6%

COc1ccc(NC(=O)Nc2ccc(-c3ccc(NC(=O)Nc4ccc(OC)cc4)c(C)c3)cc2C)cc1
inactive: [1] -30.1% | [2] -41.4% | [3] -8.5% | [4] -3.25% | [5] -24.1% | [6] -23.6%

O=C(Oc1ccc(-c2ccc([N+](=O)[O-])cc2)cc1)c1ccccc1
inactive: [1] 29.8% | [2] 3.9% | [3] 17% | [4] 15.4% | [5] 19.9% | [6] 8.25%

Cc1ccc(S(=O)(=O)Oc2nc3ccccc3nc2N(S(=O)(=O)c2ccc(C)cc2)S(=O)(=O)c2ccc(C)cc2)cc1
inactive: [1] -9.8% | [2] -1.3% | [3] 1.3% | [4] 10% | [5] 5.95% | [6] 17.7%

CCCC(=O)CC(C)C(=O)C(=O)NC12CC3CC(CC(C3)C1)C2 (stereo not given)
inactive: [1] 14.6% | [2] 8.35% | [3] 13.4% | [4] 20.2% | [5] 4.4% | [6] 30.3%

O=c1c(-c2ccc3c(c2)OCO3)coc2cc(O)ccc12
inactive: [1] -2.9% | [2] -0.85% | [3] 18.9% | [4] 13.7% | [5] 11.6% | [6] 23.1%

C/C(=N/NS(=O)(=O)c1ccc(C)cc1)C(=NO)/C(C)=N\NS(=O)(=O)c1ccc(C)cc1
active: [2] 70.2% | [4] 86.2%
inactive: [1] 55.6% | [3] 45.4% | [5] 49.9% | [6] 60.5%

O=Cc1ccc(C=O)cc1
inactive: [1] 22.6% | [2] -3.35% | [3] 26.9% | [4] 11.9% | [5] 14.2% | [6] 32.5%

[N-]=[N+]=NC1OC(=O)C(Cl)=C1N=P(c1ccccc1)(c1ccccc1)c1ccccc1 (stereo not given)
inactive: [1] 4.3% | [2] 11.3% | [3] 24.4% | [4] 9.6% | [5] 12.1% | [6] 23%

C=CC(C)(C)c1c(OC(C)=O)cc2oc3c(OC(C)=O)c(OC(C)=O)cc(CC=C(C)C)c3c(=O)c2c1O
inactive: [1] 34% | [2] 12.3% | [3] 11.2% | [4] 7.35% | [5] -5.85% | [6] -0.55%

CN(C)C(=O)c1cc2ccccc2[nH]1
inactive: [1] 28.9% | [2] 16.4% | [3] 6.7% | [4] 12.8% | [5] 3.75% | [6] 20.2%

COc1ccc(CC2c3cc(OC)c(OC)cc3CCN2C(=O)c2ccccc2)cc1OC (stereo not given)
inactive: [1] 10% | [2] -18.9% | [3] 9.5% | [4] 16.3% | [5] 10.7% | [6] 1.45%

CC(C)C(=O)Oc1cc2c(=O)oc3c(OC(=O)C(C)C)c(OC(=O)C(C)C)cc4c(=O)oc(c1OC(=O)C(C)C)c2c34
inactive: [1] 40.1% | [2] 12.6% | [3] 25.6% | [4] 13.7% | [5] 31.6% | [6] 48.5%

COc1ccc2nc3cc([N+](=O)[O-])ccc3c(Nc3ccc(S(=O)(=O)N=C(N)N)cc3)c2c1
inactive: [1] 59.8% | [2] 21.8% | [3] 48.5% | [4] 12.8% | [5] 38.8% | [6] 53.9%

O=C1CSC(=S)N1c1cccc(F)c1
inactive: [1] 32.1% | [2] -10.6% | [3] 2.1% | [4] -27.2% | [5] -18.1% | [6] 3.65%

CC(NC(=O)CNC(=O)CNC(=O)OCc1ccccc1)C(=O)OCc1ccccc1 (stereo not given)
inactive: [1] 4.35% | [2] 1.4% | [3] -3.65% | [4] -3.65% | [5] 1.45% | [6] 5.4%

CC(=O)CCC(=O)CCC(C)=O
inactive: [1] -0.05% | [2] 30.4% | [3] 6.05% | [4] -1.85% | [5] 29.1% | [6] -2.7%

N#CCCn1[nH]c(=O)c(Cl)c(Cl)c1=O
inactive: [1] 6.95% | [2] 4.6% | [3] -3.9% | [4] -6.8% | [5] 4.15% | [6] -3.3%

O=C(NCC(=O)N1CCCC1C(=O)OC(=O)C1CCCN1C(=O)CNC(=O)OCc1ccccc1)OCc1ccccc1 (stereo not given)
inactive: [1] 44.3% | [2] 1.2% | [3] 4.35% | [4] 16.2% | [5] 18.2% | [6] -28.1%
